Test results: PubChem BioAssay (NCATS)
“And” between values parts separate entries of the source, which are not always exact repeats. Equal values may be shown once. Results filed as inconclusive are left out. Entries that show only a call come without a potency. The source made the active and inactive calls. The call rests on the fitted dose curve; in most records, active means well fitted curve in the direction sought with a large enough effect; inconclusive means small, poorly fitted or top-dose-only effect, or another doubt; inactive means no such curve, though single readings can be large; an effect the other way counts as inactive or inconclusive.

Tests used:
[1] = molecular target: Cytochrome P450 3A7 (Homo sapiens) (UniProt P24462); assay: Cytochrome P450 family 3 subfamily A member 7 (CYP3A7) small molecule antagonists: luciferase biochemical qHTS assay (AID 1963596); settings: P450-Glo CYP3A7 enzyme luminescence, 1 h; series mostly up to 57.4 µM; further: nearly all actives have a fitted effect of over 40% in size
Method in brief: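 Compounds were screened in qHTS format for interference with CYP3A7 turnover of a proluciferin substrate. Reactions ran 1 h at room temperature after NADPH regeneration solution was added, then luciferin product was detected by luminescence.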

[2] = Viability qHTS for spleen associated tyrosine kinase inhibitor (SYKi) naive MV4-11 cells (AID 1963823); settings: MV4-11 AML viability, CellTiter-Glo luminescence, 72 h; series mostly up to 45 µM; further: nearly all actives have a fitted effect of over 40% in size; further: potency means the concentration at half of the fitted maximal effect
Method in brief: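 qHTS, SYK inhibitor-naive MV4-11; 500 cells/well; 72 hr compound exposure, 37 C; CellTiter-Glo added, 10 min RT; luminescence read.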

[3] = Viability qHTS for spleen associated tyrosine kinase inhibitor (SYKi) drug resistant MV4-11 cells (AID 1963824); settings: SYKi-resistant MV4-11 viability, CellTiter-Glo, 72 h; series mostly up to 45 µM; further: nearly all actives have a fitted effect of over 35% in size; further: potency means the concentration at half of the fitted maximal effect
Method in brief: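 CellTiter-Glo luminescence, read 10 min after reagent addition, reports viability after a 72 hr compound exposure. Cells are an MV4-11 line made resistant to SYK inhibition, seeded at 500 per well onto compound-containing plates.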

[4] = Quantitative highthroughput screen to assess conditional lethalithy of NOMO1 cells grown in RPMI1640 with untreated serum (RPMI+s) (AID 1963876); settings: NOMO1 AML cells in RPMI+serum, CellTiter-Glo viability, 48 h; series mostly up to 45.8 µM; further: nearly all actives have a fitted effect of over 35% in size
Method in brief: (§1)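 Each medium arm—HPLM with 10% dialyzed FBS, or RPMI1640 with 5 mM glucose and 10% untreated or dialyzed FBS—was screened against an 11-point, 3-fold compound titration for 48 h at 37 °C, with CellTiter-Glo luminescence as endpoint.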

[5] = Quantitative highthroughput screen to assess conditional lethalithy of NOMO1 cells grown in RPMI1640 with dialyzed fetal bovine serum (RPMI+ds) (AID 1963877); settings: NOMO1 in RPMI+dialyzed FBS viability, ATP luminescence, 48 h; series mostly up to 45.8 µM; further: nearly all actives have a fitted effect of over 30% in size
Method in brief: as §1

[6] = Quantitative highthroughput screen to assess conditional lethalithy of NOMO1 cells grown in Human Plasma-Like Medium with dialyzed fetal bovine serum (HPLM+ds) (AID 1963878); settings: NOMO1 AML cells in HPLM+ds, CellTiter-Glo viability, 48 h; series mostly up to 45.8 µM; further: nearly all actives have a fitted effect of over 35% in size
Method in brief: as §1

[7] = Quantitative highthroughput screen to assess conditional lethalithy of P12 Ichikawa cells grown in Human Plasma-Like Medium with dialyzed fetal bovine serum (HPLM+ds) (AID 1963879); settings: ATP luminescence, 48 h; Potency: viability; series mostly up to 45.8 µM; further: nearly all actives have a fitted effect of over 35% in size
Method in brief: as §1

[8] = Quantitative highthroughput screen to assess conditional lethalithy of P12 Ichikawa cells grown in RPMI1640 with untreated serum (RPMI+s) (AID 1963881); settings: ATP luminescence, 48 h; Potency: viability; series mostly up to 45.8 µM; further: nearly all actives have a fitted effect of over 35% in size
Method in brief: as §1

[9] = Cellular viability qHTS for adrenocortical cancer (ACC) cell line SW-13 (AID 1963989); settings: SW-13 ACC cells viability, CellTiter-Glo, 48 h; activity (max response): stronger effect = lower value;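 further: cells grown in serum-free medium with ITS supplement; nearly all actives have a fitted effect of over 65% in size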
Method in brief: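 48 h treatment, SW-13 in ITS/DMEM serum-free; doses up to 46 uM; readout CellTiter-Glo luminescence; curve fit four-parameter logistic.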

[10] = Cellular viability qHTS for adrenocortical cancer (ACC) cell line NCI-H295R (AID 1963990); settings: CellTiter-Glo ATP luminescence, 48 h; series mostly up to 46.1 µM; further: nearly all actives have a fitted effect of over 60% in size
Method in brief: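 Compound titrations (up to 46 uM final) are applied to NCI-H295R cultures for 48 h at 37C. Viable cell number is estimated by CellTiter-Glo signal, normalised to DMSO and doxorubicin controls.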

[11] = Quantitative highthroughput screen to assess conditional lethalithy of P12 Ichikawa cells grown in RPMI1640 with dialyzed fetal bovine serum (RPMI+ds) (AID 1963880); settings: ATP luminescence, 48 h; Potency: P12-Ichikawa viability; series mostly up to 45.8 µM; further: nearly all actives have a fitted effect of over 35% in size; further: potency means the concentration at half of the fitted maximal effect
Method in brief: as §1

[12] = Quantitative highthroughput screen to assess conditional lethalithy of SEM cells grown in RPMI1640 with unreated serum (RPMI+s) (AID 1963883); settings: SEM B-ALL cells, CellTiter-Glo viability, 48 h; series mostly up to 45.8 µM; further: nearly all actives have a fitted effect of over 35% in size; further: potency means the concentration at half of the fitted maximal effect
Method in brief: as §1

[13] = Quantitative highthroughput screen to assess conditional lethalithy of SEM cells grown in Human Plasma-Like Medium with dialyzed fetal bovine serum (HPLM+ds) (AID 1963882); settings: SEM B-ALL cells in HPLM+ds, CellTiter-Glo viability, 48 h; series mostly up to 45.8 µM; further: nearly all actives have a fitted effect of over 35% in size
Method in brief: as §1

[14] = Quantitative highthroughput screen to assess conditional lethalithy of SEM cells grown in RPMI1640 with dialyzed fetal bovine serum (RPMI+ds) (AID 1963884); settings: SEM B-ALL cells, RPMI+dialyzed FBS, CellTiter-Glo viability, 48 h; series mostly up to 45.8 µM; further: nearly all actives have a fitted effect of over 35% in size; further: potency means the concentration at half of the fitted maximal effect
Method in brief: as §1

Chain of Cytochrome P450 3A7 (Homo sapiens) (P24462 whole entry, looked up): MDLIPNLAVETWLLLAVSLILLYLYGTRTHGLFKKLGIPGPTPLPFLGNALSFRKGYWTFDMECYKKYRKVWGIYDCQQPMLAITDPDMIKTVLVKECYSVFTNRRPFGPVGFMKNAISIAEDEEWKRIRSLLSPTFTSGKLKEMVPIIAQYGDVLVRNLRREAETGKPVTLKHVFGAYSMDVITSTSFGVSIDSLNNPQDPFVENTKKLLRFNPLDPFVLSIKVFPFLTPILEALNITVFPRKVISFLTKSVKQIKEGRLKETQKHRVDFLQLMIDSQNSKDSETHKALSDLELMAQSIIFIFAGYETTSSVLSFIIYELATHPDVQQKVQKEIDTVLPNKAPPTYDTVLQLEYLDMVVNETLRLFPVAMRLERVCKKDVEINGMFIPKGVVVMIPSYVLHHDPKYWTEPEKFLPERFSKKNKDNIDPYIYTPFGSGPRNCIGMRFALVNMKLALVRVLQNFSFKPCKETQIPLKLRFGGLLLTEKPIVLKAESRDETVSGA

NS(=O)(=O)c1cc(Cl)c(Cl)c(S(N)(=O)=O)c1
Potency [1]: inactive
Potency [2]: inactive
Potency [3]: inactive
Potency [4]: inactive
Potency [5]: inactive
Potency [6]: inactive
Potency [7]: inactive
Potency [8]: inactive
activity (max response) [9]: -6.34% (inactive)
Potency [10]: inactive

CNNCc1ccc(C(=O)NC(C)C)cc1
Potency [1]: inactive
Potency [2]: inactive
Potency [3]: inactive
Potency [4]: inactive
Potency [5]: inactive
Potency [7]: inactive
activity (max response) [9]: 0.571% (inactive) and -4.58% (inactive)
Potency [10]: inactive

NCCCCCC(=O)O
Potency [1]: inactive
Potency [2]: inactive
Potency [3]: inactive
Potency [4]: inactive
Potency [5]: inactive
Potency [7]: inactive
Potency [11]: inactive
Potency [8]: inactive
Potency [12]: inactive
activity (max response) [9]: 12.2% (inactive) and -16.4% (inactive)
Potency [10]: inactive

CCn1cc(C(=O)O)c(=O)c2cc(F)c(N3CCNC(C)C3)c(F)c21 (stereo unspecified)
Potency [1]: inactive
Potency [2]: inactive
Potency [3]: inactive
Potency [4]: inactive
Potency [5]: inactive
Potency [6]: inactive
Potency [11]: inactive
Potency [8]: inactive
Potency [13]: inactive
Potency [12]: inactive
Potency [14]: inactive
activity (max response) [9]: -4.05% (inactive) and -10.4% (inactive)
Potency [10]: inactive

NC(=O)c1cccc2cn(-c3ccc([C@@H]4CCCNC4)cc3)nc12
Potency [1]: inactive
Potency [2]: 9.2 µM (active) and 14.8 µM (active)
Potency [3]: 10.3 µM (active) and 16.6 µM (active)
Potency [4]: inactive
Potency [5]: inactive
Potency [10]: inactive

Cc1cnc(CNC(=O)c2c(=O)c3ccc(N4CCCN(C)CC4)nc3n3c2sc2ccccc23)cn1
Potency [1]: inactive
Potency [2]: 841 nM (active)
Potency [3]: 1.68 µM (active)
Potency [4]: inactive
Potency [5]: inactive
Potency [6]: inactive
Potency [7]: inactive
Potency [12]: 2.88 µM (active)

O=C(c1ccccc1)c1ccc2n1CCC2C(=O)O (stereo unspecified)
Potency [1]: inactive
Potency [2]: inactive
Potency [3]: inactive
Potency [4]: inactive
Potency [5]: inactive
Potency [6]: inactive
Potency [11]: 4.18 µM (active)
Potency [14]: 4.69 µM (active)
activity (max response) [9]: 8.29% (inactive) and -6.52% (inactive)
Potency [10]: inactive
